The record followed here is the supplement of paper PMC9942566.

± gives the standard deviation of the averaged measurements.

The assay deals with Serratia marcescens K904 PosmB-luxCDABE reporter (pMQ747). Nature of the assay: PosmB-lux reporter fold induction (RLU/OD600 relative to no-compound control), highest over Biolog concentrations; higher = stronger reporter activation. The settings on record: ΔrcsB mutant CMS5177; 4 h. As to the method: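 Serratia marcescens K904 (wild type) or its isogenic ΔrcsB mutant, carrying the Rcs-dependent PosmB-luxCDABE reporter plasmid pMQ747, was grown in LB at OD600 0.1 in Biolog Phenotype MicroArray plates PM11-20 for 4 h at 30-32°C. Each compound is present at 3-4 proprietary concentrations (not stated); per the Fig. S1 legend the value given is the highest fold over those wells. Three independent trials.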
Take `Cn1c(=O)c2c(ncn2C)n(C)c1=O` [caffeine] (Biolog plate: PM17, well positions: H5-8): the “PosmB-lux reporter fold induction” value was 1.52 ± 0.34.

Turning to `CC1=CC(=O)c2ccccc2C1=O` [Menadione] (Biolog plate: PM15, well positions: G9-12), the “PosmB-lux reporter fold induction” value amounted to 0.917 ± 0.14.

As to `O=C(N[C@H](CO)[C@H](O)c1ccc([N+](=O)[O-])cc1)C(Cl)Cl` [Chloramphenicol] (Biolog plate: PM14, well positions: F1-4), the “PosmB-lux reporter fold induction” value worked out at 1.87 ± 1.1.

For the compound `CCC[C@@H]1C[C@@H](C(=O)N[C@@H]([C@H]2O[C@H](SC)[C@H](O)[C@@H](O)[C@H]2O)[C@@H](C)O)N(C)C1` [Lincomycin] (Biolog plate: PM11, well positions: A9-12), the “PosmB-lux reporter fold induction” value is 2.28 ± 0.49.

As for `COc1cc(NS(=O)(=O)c2ccc(N)cc2)ncn1` [sulfamono-methoxine] (Biolog plate: PM17, well positions: C9-12), the “PosmB-lux reporter fold induction” value came out at 1.4 ± 0.25.

As for `COc1ccc(C[C@H](N)C(=O)N[C@H]2[C@@H](O)[C@H](n3cnc4c(N(C)C)ncnc43)O[C@@H]2CO)cc1` [Puromycin] (Biolog plate: PM15, well positions: F9-12), the “PosmB-lux reporter fold induction” value was determined as 3.56 ± 1.7.

Regarding `Cc1cc(C)nc(NS(=O)(=O)c2ccc(N)cc2)n1` [Sulfamethazine] (Biolog plate: PM12, well positions: D5-8), the “PosmB-lux reporter fold induction” value was determined as 1.41 ± 0.34.

For `N[C@@H]1CONC1=O` [D-Cycloserine] (Biolog plate: PM15, well positions: B1-4), the “PosmB-lux reporter fold induction” value stood at 1.43 ± 0.18.

With `CN(C)CCC=C1c2ccccc2CCc2ccccc21` [amitriptyline] (Biolog plate: PM20, well positions: A2-4), the “PosmB-lux reporter fold induction” value stood at 1.16 ± 0.17.

As to `CC1COc2c(N3CCN(C)CC3)c(F)cc3c(=O)c(C(=O)O)cn1c23` (configuration not stated) [Ofloxacin] (Biolog plate: PM11, well positions: H9-12), the “PosmB-lux reporter fold induction” value turned out to be 1.96 ± 0.47.

For `OC(CCN1CCCCC1)(c1ccccc1)c1ccccc1` [pridinol] (Biolog plate: PM20, well positions: F9-12), the “PosmB-lux reporter fold induction” value turned out to be 1.5 ± 0.42.

Turning to `O=C(O)c1ccccc1S` [Thiosalicylic acid] (Biolog plate: PM17, well positions: A9-12), the “PosmB-lux reporter fold induction” value worked out at 0.982 ± 0.15.

`C[n+]1cc2c3c(ccc2c2ccc4cc5c(cc4c21)OCO5)OCO3` [Sanguinarine] (Biolog plate: PM14, well positions: A9-12): the “PosmB-lux reporter fold induction” value was 1.14 ± 0.32.

As to `CC1(C)S[C@@H]2[C@H](NC(=O)[C@H](N)c3ccccc3)C(=O)N2[C@H]1C(=O)O` [Ampicillin] (Biolog plate: PM13, well positions: A2-4), the “PosmB-lux reporter fold induction” value worked out at 1.06 ± 0.25.

`[Cl-].[Cs+]` [Cesium chloride] (Biolog plate: PM13, well positions: F1-4): the “PosmB-lux reporter fold induction” value was 1.64 ± 0.47.

Turning to `Nc1ccc(S(N)(=O)=O)cc1` [sulfanilamide] (Biolog plate: PM16, well positions: B5-8), the “PosmB-lux reporter fold induction” value was found to be 1.59 ± 0.33.

Consider `O=C(O)c1cc(O)c(O)c(O)c1` [gallic acid] (Biolog plate: PM19, well positions: A5-8), for which the “PosmB-lux reporter fold induction” value amounted to 1.33 ± 0.48.

In the case of `CO[C@H]1/C=C/O[C@@]2(C)Oc3c(C)c(O)c4c(O)c(c(/C=N/N5CCN(C)CC5)c(O)c4c3C2=O)NC(=O)/C(C)=C\C=C\[C@H](C)[C@H](O)[C@@H](C)[C@@H](O)[C@@H](C)[C@H](OC(C)=O)[C@@H]1C` [Rifampicin] (Biolog plate: PM12, well positions: H5-8), the “PosmB-lux reporter fold induction” value is 17.2 ± 8.3.

For `CC(CN1c2ccccc2Sc2ccccc21)N(C)C` (configuration not stated) [Promethazine] (Biolog plate: PM14, well positions: H5-8), the “PosmB-lux reporter fold induction” value was determined as 1.43 ± 0.21.

Take `CCCCCCCCCCCC[N+](C)(C)C` [Dodecyltrimethyl ammonium bromide] (Biolog plate: PM12, well positions: H9-12): the “PosmB-lux reporter fold induction” value was found to be 1.97 ± 0.62.

With `Cc1noc(NS(=O)(=O)c2ccc(N)cc2)c1C` [sulfisoxazole] (Biolog plate: PM18, well positions: C5-8), the “PosmB-lux reporter fold induction” value was determined as 1.5 ± 0.35.

Take `CC[C@H]1OC(=O)C[C@@H](O)[C@H](C)[C@@H](O[C@@H]2O[C@H](C)[C@@H](O[C@H]3C[C@@](C)(O)[C@@H](O)[C@H](C)O3)[C@H](N(C)C)[C@H]2O)[C@@H](CC=O)C[C@@H](C)C(=O)/C=C/C(C)=C/[C@@H]1CO[C@@H]1O[C@H](C)[C@@H](O)[C@@H](OC)[C@H]1OC` [Tylosin] (Biolog plate: PM13, well positions: H9-12): the “PosmB-lux reporter fold induction” value is 4.38 ± 1.6.

As to `NCC(=O)NO` [glycine hydroxamate] (Biolog plate: PM16, well positions: H1-4), the “PosmB-lux reporter fold induction” value amounted to 2.02 ± 0.63.

With `CCCCCCCCCCCC[N+](C)(C)CCOc1ccccc1` [Domiphen bromide] (Biolog plate: PM15, well positions: D5-8), the “PosmB-lux reporter fold induction” value is 2.39 ± 0.17.

For `CO[C@@]1(NC(=O)CSCC#N)C(=O)N2C(C(=O)O)=C(CSc3nnnn3C)CS[C@@H]21` [Cefmetazole] (Biolog plate: PM15, well positions: A9-12), the “PosmB-lux reporter fold induction” value was 1.51 ± 0.23.

Regarding `O=C1CN(/N=C/c2ccc([N+](=O)[O-])o2)C(=O)N1` [Nitrofurantoin] (Biolog plate: PM14, well positions: E5-8), the “PosmB-lux reporter fold induction” value is 1.19 ± 0.084.

Take `CN[C@@H]1[C@H](O)[C@H](NC)[C@H]2O[C@@]3(O)C(=O)C[C@@H](C)O[C@H]3O[C@@H]2[C@H]1O` [Spectinomycin] (Biolog plate: PM12, well positions: G1-4): the “PosmB-lux reporter fold induction” value was determined as 1.6 ± 0.68.
